The text below walks through data of the supplement of paper PMC6522484.

± gives the standard deviation of the averaged measurements.

The subject of test [1] is DLD1. Nature of the test: cell viability (CellTiter-Glo) relative to plate median (fraction of plate median); higher = more viable cells. Particulars: 10 µM, treatment time 24 h. In short, it runs like this:
(§1)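 Colorectal cancer cell lines carrying stably transduced lentiviral TCF/Wnt firefly luciferase reporters (7TFP or TCF4/Wnt) were plated in 384-well plates and treated 24 h later with kinase inhibitor library compounds at a final 10 µM for 24 h. Firefly luciferase or CellTiterGlo luminescence was read on parallel plates with a Tecan F500 reader. Signals were normalised per well to the plate median in webcellHTS2 (additive, no log transformation), and values are the mean of two independent replicates.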
In general terms: In ATP-based viability assays light output follows the ATP content of the culture.

The test system of test [2] is HCT116. Described as above. Conditions: 10 µM; treatment time 24 h; reporter: TCF4/Wnt. In outline: as §1
Test [3] relates to SW480. The test is described as above. Particulars: 10 µM; treatment time 24 h; reporter: 7TFP. In short, it runs like this:
as §1

In test [4] the test system is DLD1. Nature of the test: TCF/Wnt firefly luciferase reporter signal relative to plate median (fraction of plate median); higher = higher Wnt reporter signal. Particulars: 10 µM, treatment time 24 h. In short, it runs like this: as §1
The test system of test [5] is HCT116. The test is described as above. Particulars: 10 µM; treatment time 24 h; reporter: TCF4/Wnt. In outline:
as §1

For test [6], the system named is SW480. The description is as above. Conditions: 10 µM; treatment time 24 h; reporter: 7TFP. In short, it runs like this:
as §1

Take `C[S+]([O-])c1ccc(-c2nc(-c3ccc(F)cc3)c(-c3ccncc3)[nH]2)cc1` (centres undefined): the cell viability in the test on DLD1 [1] (reporter: 7TFP) was 0.99 ± 0.099; in the test on DLD1 [1] (reporter: TCF4/Wnt) it was 1.02 ± 0.028; with HCT116 [2], 1.11 ± 0.035; in the test with SW480 [3] it was 0.913 ± 0.0099. The “TCF/Wnt firefly luciferase reporter signal” value in the test on DLD1 [4] (reporter: 7TFP) was 0.82 ± 0.16; in the test on DLD1 [4] (reporter: TCF4/Wnt), 0.884 ± 0.22; with HCT116 [5], 1.26 ± 0.38; in the test with SW480 [6], 0.935 ± 0.064.
Take `Oc1ccc(-c2nc(-c3ccc(F)cc3)c(-c3ccncc3)[nH]2)cc1`: the cell viability in the test on DLD1 [1] (reporter: 7TFP) is 1.08 ± 0.064; with DLD1 [1] (reporter: TCF4/Wnt), 1.04 ± 0.014; with HCT116 [2], 1.14 ± 0.021; in the test on SW480 [3], 0.916 ± 0.013. The “TCF/Wnt firefly luciferase reporter signal” value with DLD1 [4] (reporter: 7TFP) was found to be 0.747 ± 0.27; in the test on DLD1 [4] (reporter: TCF4/Wnt), 0.85 ± 0.04; with HCT116 [5], 1.05 ± 0.035; in the test on SW480 [6], 0.792 ± 0.15.
Regarding `O=C(O)[C@]1(Cc2cccc(Nc3nccs3)n2)CC[C@@H](Oc2cccc(Cl)c2F)CC1`, the cell viability with DLD1 [1] (reporter: 7TFP) worked out at 1.08 ± 0.092; in the test with DLD1 [1] (reporter: TCF4/Wnt) it was 1.02 ± 0.014; in the test with HCT116 [2] it was 0.959 ± 0.057; with SW480 [3], 1.14 ± 0.014. In addition, the “TCF/Wnt firefly luciferase reporter signal” value with DLD1 [4] (reporter: 7TFP) worked out at 0.824 ± 0.061; in the test on DLD1 [4] (reporter: TCF4/Wnt) it was 0.857 ± 0.2; in the test on HCT116 [5], 0.568 ± 0.44; in the test with SW480 [6], 0.742 ± 0.0071.
On to `O=C1NCCc2[nH]c(-c3ccncc3)cc21`, for which the cell viability in the test with DLD1 [1] (reporter: 7TFP) was found to be 1.03 ± 0.14; with DLD1 [1] (reporter: TCF4/Wnt), 1.03 ± 0.054; in the test with HCT116 [2] it was 0.665 ± 0.14; in the test with SW480 [3] it was 1.24 ± 0.11. Also, the “TCF/Wnt firefly luciferase reporter signal” value was determined as 0.612 ± 0.054 with DLD1 [4] (reporter: 7TFP), 0.44 ± 0.11 in the test with DLD1 [4] (reporter: TCF4/Wnt), 0.222 ± 0.0085 in the test on HCT116 [5] and 0.829 ± 0.023 in the test on SW480 [6].
Turning to `CC(C)CC(=O)Nc1n[nH]c2c1CN(C(=O)C1CCN(C)CC1)C2(C)C`, the cell viability turned out to be 1.07 ± 0.028 with DLD1 [1] (reporter: 7TFP), 1.27 ± 0.15 in the test on DLD1 [1] (reporter: TCF4/Wnt), 0.793 ± 0.13 with HCT116 [2] and 1.32 ± 0.071 in the test on SW480 [3]. In addition, the “TCF/Wnt firefly luciferase reporter signal” value was 1.33 ± 0.26 with DLD1 [4] (reporter: 7TFP), 2.31 ± 0.37 in the test with DLD1 [4] (reporter: TCF4/Wnt), 0.193 ± 0.053 with HCT116 [5] and 0.836 ± 0.064 in the test with SW480 [6].
Consider `O=c1sn(-c2cccc3ccccc23)c(=O)n1Cc1ccccc1` [Tideglusib], for which the cell viability was 1.03 ± 0.081 with DLD1 [1] (reporter: 7TFP), 0.9475 ± 0.005 with DLD1 [1] (reporter: TCF4/Wnt), 1.03 ± 0.067 with HCT116 [2] and 0.946 ± 0.0099 in the test with SW480 [3]. In addition, the “TCF/Wnt firefly luciferase reporter signal” value with DLD1 [4] (reporter: 7TFP) stood at 1.32 ± 0.035; in the test with DLD1 [4] (reporter: TCF4/Wnt) it was 1.17; with HCT116 [5], 1.285 ± 0.0071; in the test with SW480 [6] it was 1.11 ± 0.064.
For the compound `Fc1cc(-c2cccc3ncc(-c4cnn(C5CCNCC5)c4)nc23)cc(F)c1CN1CCOCC1`, the cell viability in the test on DLD1 [1] (reporter: 7TFP) was found to be 0.974 ± 0.14; in the test with DLD1 [1] (reporter: TCF4/Wnt), 0.981 ± 0.055; in the test on HCT116 [2], 1.01 ± 0.055; in the test with SW480 [3], 1.05 ± 0.12. In addition, the “TCF/Wnt firefly luciferase reporter signal” value is 1.04 ± 0.19 in the test on DLD1 [4] (reporter: 7TFP), 1.02 ± 0.089 in the test on DLD1 [4] (reporter: TCF4/Wnt), 0.967 ± 0.076 in the test on HCT116 [5] and 1.52 in the test with SW480 [6].
Turning to `Cc1nc(Nc2ncc(C(=O)Nc3c(C)cccc3Cl)s2)cc(N2CCN(CCO)CC2)n1`, the cell viability with DLD1 [1] (reporter: 7TFP) amounted to 0.774 ± 0.11; with DLD1 [1] (reporter: TCF4/Wnt) it was 0.898 ± 0.13; in the test with HCT116 [2] it was 1.01 ± 0.035; in the test on SW480 [3] it was 1.06 ± 0.071. In addition, the “TCF/Wnt firefly luciferase reporter signal” value in the test with DLD1 [4] (reporter: 7TFP) came out at 0.54 ± 0.063; in the test with DLD1 [4] (reporter: TCF4/Wnt), 0.487 ± 0.031; in the test with HCT116 [5], 0.706 ± 0.078; with SW480 [6] it was 0.615 ± 0.07.
